# Columns and labels:
# Assay in all cases: PBM binding z-score (relative to random genomic background probes); higher = stronger binding; sequences stand for … in GC…GCGATTGACAGCGTAGAATGAAGG
# [1] = system: FXR:RXRa (NR concentration 270 nM, RXRa partner concentration 90 nM)
# Procedure, shortened: (§1)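 Ligand-free nuclear receptor dimers were bound for 1 h to custom Agilent 4×180K protein-binding microarrays. Detection used antibodies against each partner (one per run). Binding z-scores rest on regression-normalized fluorescence, with random background probes as the reference.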
# [2] = system: LXRa:RXRa (NR concentration 270 nM, RXRa partner concentration 90 nM)
# Procedure, shortened: as §1
# [3] = system: LXRa homodimer (NR concentration 270 nM)
# Procedure, shortened: as §1
# [4] = system: LXRb:RXRa (NR concentration 270 nM, RXRa partner concentration 90 nM)
# Procedure, shortened: as §1
# [5] = system: LXRb homodimer (NR concentration 270 nM)
# Procedure, shortened: as §1
# [6] = system: PPARa:RXRa (NR concentration 270 nM, RXRa partner concentration 90 nM)
# Procedure, shortened: as §1
# [7] = system: PPARg:RXRa (NR concentration 180 nM, RXRa partner concentration 90 nM)
# Procedure, shortened: as §1
# [8] = system: PPARg:RXRa 270nM:90nM, anti-RXR (NR concentration 270 nM, RXRa partner concentration 90 nM)
# Procedure, shortened: as §1
# [9] = system: PPARg:RXRa 30nM:10nM, anti-RXR (NR concentration 30 nM, RXRa partner concentration 10 nM)
# Procedure, shortened: as §1
# [10] = system: PPARg:RXRa 90nM:30nM, anti-RXR (NR concentration 90 nM, RXRa partner concentration 30 nM)
# Procedure, shortened: as §1
Sequence,PBM binding z-score [1],PBM binding z-score [2],PBM binding z-score [3],PBM binding z-score [4],PBM binding z-score [5],PBM binding z-score [6],PBM binding z-score [7],PBM binding z-score [8],PBM binding z-score [9],PBM binding z-score [10]
ATACGTAGGTTAGGGTCATTCAGAAAGTAGGGAA,4.93,3.99,1.16,4.2,1.26,4.88,2.96,3.41,1.32,2.77
CGTCAAAGTTCACCTAAGGTAACGTAAAGCACGC,6.94,6.74,3.99,4.24,1.27,5.11,5.63,5.75,2.48,4.52
CGTCCAAGGTCAATGCTAGGCCAGTGAAAGCATT,6.44,4.55,0.299,3.51,0.207,4.74,3.02,4.07,1.14,2.82
CGAACTAGGTCACCAGGACAGTCAAGAGGTTGGA,4.17,2.7,0.267,1.86,-0.431,5.16,8.84,6.8,4.63,6.37
TTACCAAGGTTAAAGGTCGTTGATGCACGCCTTG,4.98,5.1,1.51,4.06,0.439,5.64,7.98,8.34,8.79,8.95
CGAACTAGGTCAAAGGACAGTGTAAGGCGACGTA,3.76,2.6,-0.176,1.73,-0.314,5.13,9.94,8.19,6.9,8.83
CCTAGCAGGCGAGGGTCACTCAAGCATTTCGCTT,1.72,1.44,-0.428,1.56,-1.08,2.63,0.461,1.58,-0.298,1.34
AGTCAAAGTTCATCTTGGTAACGTAAGATATGCT,6.87,5.48,5.97,4,2.25,4.58,6.07,6,3.31,5.53
CCTACTGGGCCAAAGGTCTTTGATTCCAATGCTC,-0.409,-0.406,-0.413,0.232,-0.841,4.15,8.96,8.59,7.74,9.9
CGAACTAGGTCAAAGGACGGTGAAAGGCGACGTA,4.04,2.51,-0.304,1.41,-0.584,5.34,9.5,8,7.43,8.82
GCTTACGGGTGAAAGGTTATAGCATGAATAGAAT,2.96,2.79,0.142,3,-0.294,5.7,9.88,8.08,7.78,8.71
CGAACTAGGTCACTAGGACAGTGAAGAGGTTGGA,2.63,1.57,-0.199,0.869,-0.496,4.78,8.29,6.68,3.9,6.28
GATACAGGGTCAACTAGAGGCCAGAGTATGGAAA,7.52,5.21,0.703,4.77,0.877,6.2,6.7,5.69,2.72,4.61
TTACGAAGGTGAAAGGTCGTTGATGCACGCCTTG,3.43,3.33,0.283,2.75,-0.598,5.25,8.12,7.35,6.74,8.17
CGAACTAGGTCCCCAGGACAGTGAAGAGGTTGGA,-0.407,-0.759,-0.417,-0.926,-1.3,0.171,0.418,0.762,-0.453,0.0759
CGTCAAAGTTCAAGGTTACGTAACAGAAAGCAGC,6.96,5.9,2.46,4.07,1.18,5.3,4.97,5.43,2.35,4.26
ATAAGTAGGTTAGGGTCATTCAGAAAGTAGGGAA,4.83,4.27,1.68,4.53,2.04,5.65,8.07,7.06,4.72,7
ATCTCTAGGTAACAAGGTCAGTGAAAGAGAGGAC,1.72,1.92,0.814,1.9,1.16,3.22,3.64,3.84,1.54,3
TAGCCTAGGTCATTTGGCCAGTATAGTACGCATC,4.44,3.74,1.16,2.71,1.07,3.48,2.06,2.03,0.424,1.5
ACATGTAGGTTAGGGTCATTCAGAAAGTAGGGAA,5.38,4.23,1.48,4.58,1.99,5.48,6.68,5.77,3.37,5.57
ATCTCTAGGTAAAGTTCAGCGAAAGATCGATAGA,1.69,2.33,1.67,1.65,0.72,2.81,3.77,4.78,2.56,4.27
TCTCGGAGGTCACGAAGGTCAGAGCTTTCCAGAG,7.49,6.31,3.52,5.6,0.683,6.27,7.7,7.54,4.57,6.59
CTAACTAGGTCAAAGGACAGTGAAAGGCGACGTA,3.68,2.75,0.132,1.85,-0.0221,5.86,10.8,9.18,9.63,10.2
CGAACTAGGTCAACGACAGTGAATCTCCGCACGC,3.59,2.08,0.0952,1.47,-0.0209,4.54,7.37,6.13,3.91,5.64
TAGCATAGGTCATGCGGGCCAGTATAGTGTCGGC,5.29,5.13,0.874,3.33,-0.127,5.22,4.08,4.44,0.97,3.18

Sequence,PBM binding z-score [1],PBM binding z-score [2],PBM binding z-score [3],PBM binding z-score [4],PBM binding z-score [5],PBM binding z-score [6],PBM binding z-score [7],PBM binding z-score [8],PBM binding z-score [9],PBM binding z-score [10]
ATCGAAAGGTCGAAGGAGAGTATACCCACCCGAA,4.01,3.28,0.14,2.48,0.895,3.8,2.15,2.57,1.14,2.01
CGAACTAGGTCAAAGGACAGCGAAAGGCGACGTA,4.22,2.78,-0.185,1.94,-0.366,5.76,10.8,8.88,9.93,10.3
CGAACAAGGTCAAAGGACAGTGAAAGGCGACGTA,7.69,5.16,0.368,4.24,0.892,6.01,7.72,6.93,4.75,6.72
CCTACTGGGCCAAAGGTCCTTGATTCCAATGCTC,-0.0555,-0.225,-0.404,0.0817,-0.832,3.84,8.78,8.68,8.07,8.91
GCTGCTAGGTCAACTGATGGTGAGCTAAAGCTCG,4.47,2.63,-0.169,1.71,-0.179,3.57,2.57,3.02,0.564,2.06
ATCGAAAGGGCGTGAGGTGAGTATACAGAAAGGC,0.437,0.45,-0.364,0.429,-0.169,1.36,0.822,0.778,0.328,0.452
ACTAGTGGGTCAGCTGAGGTCACACACAATTCGG,4.98,5.49,2.88,4.54,0.173,4.9,6.38,5.68,3.12,4.86
TCTAGTTGGTCATGGAGGTCACACACGACGGGTA,3.61,3.7,3.33,3.3,1.23,3.9,3.39,3.95,3.27,3.52
ATATGGAGGTTAGCTGGGGTCATTCAGACTAGGC,5.58,6.45,4.02,5.67,1.51,5.04,3.15,3.77,1.68,2.72
ACTAGTTGGTCACCTGAGGTCACACACAATTCGG,4.76,6.29,6.67,4.97,1.5,4.17,2.75,3.37,1.09,2.1
ATATGTAGTTTAGGGTCATTCAGAAAGTAGGGAA,5.21,4.46,1.76,4.87,2.03,5.14,3.26,3.61,1.72,2.87
ACTCGGAGGACAAACGTCAGAGCTACGCCAGTGA,-0.117,-0.418,-0.482,-0.769,-0.602,-0.386,0.904,0.765,-0.389,0.589
ATATGTAGGTTAGGGTCTTTCAGAAAGTAGGGAA,1.38,0.75,0.422,1.37,1.11,3.21,4.93,3.87,1.72,3.03
GCTAGTAGGTCAGTAAAAGGTCACACACCGGTCG,4.98,5.45,5.31,5.01,1.21,5.55,7.3,6.72,4.43,6.42
ATCGAAAGGTCGTGAGGTGACTATACAGAAAGGC,5.54,4.2,0.422,3.45,0.557,5.49,4.59,4.64,1.98,3.39
CGTCTAAGGTCAAGGTCAGTGAAAGAGACTCGAA,8.18,6.22,1.33,5.02,1.18,6.43,6.86,6.78,3.43,5.94
CGAACTAGGTCACCAGGACAATGAAGAGGTTGGA,3.54,2.55,0.00967,1.74,0.0583,5.41,8.69,6.83,4.53,6.43
CGAACTAGATCAAAGGACAGTGAAAGGCGACGTA,-0.658,-0.667,-0.396,-0.5,-0.637,1.77,3.32,4.89,2.76,4.58
TAGCCTAGGTCATGCGGGCCAGCATAGTGTCGGC,3.77,3,0.115,1.37,-0.19,3.4,2.11,2.55,0.274,1.49
CGTCTAAGGTCAGCAGGTCAGTGAAAGCGACGTG,6.71,4.48,0.785,3.61,0.0498,5.3,4.86,5.46,1.6,4.03
CCTTACGGGTAACTCCAGGTTATAGCATCGGAGT,0.565,7.03,3.25,4.13,0.0113,0.572,0.317,0.049,-0.487,-0.0126
GATACAGGGTCAGCTTGAGGCCAGAGTATGGAAA,4.2,2.37,-0.58,2.03,-0.747,3.98,2.71,2.81,0.493,1.56
CGAATTAGGTCAAAGGACAGTGAAAGGCGACGTA,4.51,3.08,0.314,2.23,0.106,6.11,9.47,8.69,8.66,9.34
ATCGAAAGGTCGTGAGGTGTGTATACAGAAAGGC,5.39,4.05,0.0507,3.03,0.423,4.94,3.6,3.97,1.61,2.81
